Measurements from PubChem BioAssay (EPA / NIEHS).
Active and inactive are the calls of the source. The calls were made as follows: active = hit-call score of the fitted dose curve at least 0.9, where 1 is the maximum; inactive = score below 0.9.

The compounds below were run on Forkhead box O1 (FOXO1), FOXO1 (gene 2308) (assay: LTEA_HepaRG_FOXO1: Life Technologies and Expression Analysis (LTEA) Assay for Forkhead box O1 (FOXO1) using HepaRG (AID 2283456)). Conditions: mRNA level, 48 h; actives raise or lower the signal.
Outline: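 HepaRG, 48 h exposure, 8-pt half-log series from 100 uM in 0.5% DMSO, duplicates; Fluidigm qRT-PCR mRNA, housekeeping-normalised; bidirectional fit vs DMSO baseline.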

outcome, inactive:
CC1(C)C(=O)N(Br)C(=O)N1Br
CC(=O)OCCC(C)C
CC(=O)c1ccc2c(c1)[C@H](NC(=O)c1ccc(F)cc1)[C@@H](O)C(C)(C)O2
C1=CCCC=CCCC=CCC1
O=c1[nH]c2ccc(S(=O)CCN3CCC(Cc4ccc(F)cc4)CC3)cc2o1 (centres undefined)
Cn1c(=O)c2c(ncn2C)n(C)c1=O
O=C1OC(=O)C2C3C=CC(C3)C12 (centres undefined)
CC(C)=CCCC(C)CCO (centres undefined)
Cn1c(=O)cc(Oc2ccc(F)cc2F)c2cnc(NCC(C)(C)O)nc21
CC(C)CC(C)(O)C#CC(C)(O)CC(C)C (centres undefined)
Clc1nc(Cl)c(Cl)c(Cl)c1Cl
COC(=O)c1c(Cl)c(Cl)c(C(=O)OC)c(Cl)c1Cl
CCn1nc(Cc2ccccc2)cc1C1CCN(C[C@H]2C[C@H](N(C)[C@@H](C(=O)O)C(C)C)C[C@@H]2c2cccc(F)c2)CC1
CCC(C)(C)C(=O)O[C@H]1C[C@@H](C)C=C2C=C[C@H](C)[C@H](CC[C@@H]3C[C@@H](O)CC(=O)O3)[C@H]21
CCCC(=O)OCC
CC(C)CCCCCCOC(=O)c1ccc(C(=O)OCCCCCCC(C)C)c(C(=O)OCCCCCCC(C)C)c1
C[C@](N)(Cc1ccc(O)c(O)c1)C(=O)O

AC50, active:
O=C(CCCCCCCCc1cccnc1)N1CCC(C=C(c2ccccc2)c2ccccc2)CC1 12.4 µM
Cn1cnc([N+](=O)[O-])c1Sc1ncnc2nc[nH]c12 5.19 µM
